This is a sample that favours compounds with a hit; in the whole collection about 1.1% have one here.
SNCA expr inh: SNCA gene expression inhibition. HEK-293 SNCA-luciferase knock-in, luminescence, 24 h. Potency, µM (titrated, usually from 57.2 µM), without a hit: top-dose activity change, negative = inhibition, actives largely listed as inhibitors. 0.17% of 140,000 active. AID 1671194;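 also: potency is read from the fitted curve at half-maximal effect; plate controls were DMSO cells for no effect and cell-free wells for full effect; nearly all actives have a fitted effect of over 45% in size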
GPT2 inhibitor: blocks human glutamate pyruvate transaminase 2 | Recombinant GPT2, coupled pyruvate oxidase/HRP Amplex Red fluorescence | AID 1671188 | 0.25% of 100,000 active | Potency, µM (titrated, usually from 57.7 µM), inactives show at the highest dose activity change, negative = inhibition, most hits filed as inhibitors; also: potency is read from the fitted curve at half-maximal effect; nearly all actives have a fitted effect of over 60% in size
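Fluorescence of coupled pyruvate oxidase/HRP/Amplex Red system (50uM Amplex, 30 min, dark) reports pyruvate formed by GPT2. Enzyme reaction: 10ng/uL GPT2, 2mM L-alanine, 250uM a-KG, 30 min room temperature, pH 7.5; 50uM AOA control.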
HEK293 viab: counter-screen for SNCA expression inhibitors: cell viability; HEK-293-SNCA-luc viability, GF-AFC fluorescence, 24 h; 0.12% of 150,000 active; AID 1671193; Potency, µM (top dose mostly 57.1 µM), for the others: top-dose activity change, negative = cytotoxicity, hits mostly cytotoxic;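 also: potency is read from the fitted curve at half-maximal effect; 0% = DMSO-treated cells and -100% = medium-only wells without cells; nearly all actives have a fitted effect of over 30% in size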
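Cytotoxicity counterscreen: after 24 h compound treatment of genome-edited SNCA-luciferase HEK-293 cells, live-cell protease substrate GF-AFC read by fluorescence after 30 min; activity scaled between DMSO (0%) and medium-only (-100%), curves Hill-fitted.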
IP6K1 inhibitor: inhibitors of human IP6K1; IP6K1 kinase, ADP-Glo luminescence, 2 h; hits give low values; activity change, % (series mostly up to about 58 µM); 0.81% of 140,000 active; AID 1645851; in the data active = activity change below about -25%
Target sequence (Q92551 whole entry, looked up): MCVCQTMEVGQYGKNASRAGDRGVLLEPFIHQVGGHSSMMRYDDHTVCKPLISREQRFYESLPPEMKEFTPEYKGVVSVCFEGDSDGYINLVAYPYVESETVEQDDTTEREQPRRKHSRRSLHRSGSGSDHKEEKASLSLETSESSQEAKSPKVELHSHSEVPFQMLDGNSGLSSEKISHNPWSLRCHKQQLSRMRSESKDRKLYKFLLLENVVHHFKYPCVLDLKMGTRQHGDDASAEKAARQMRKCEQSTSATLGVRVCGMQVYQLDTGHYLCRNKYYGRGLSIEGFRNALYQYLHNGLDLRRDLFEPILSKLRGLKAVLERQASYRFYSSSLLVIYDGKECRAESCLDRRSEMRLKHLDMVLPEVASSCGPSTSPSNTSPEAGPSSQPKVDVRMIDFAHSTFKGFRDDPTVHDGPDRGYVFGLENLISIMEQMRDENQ
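ADP-Glo luminescence measures ADP made by human IP6K1 during a 2 h RT reaction with ATP/IP6 (mix at 1.3 mM/130 uM); top library doses 57.5 and 19.1 uM final.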
IP6K1 conf: human IP6K1 inhibition, confirmatory | Potency, µM (top dose mostly 49 µM), for the others: at the top dose activity change, negative = inhibition, actives largely listed as inhibitors | recombinant IP6K1 kinase, ADP-Glo luminescence, 2 h | shares compounds with IP6K1 inhibitor | 13% of 1,200 active | AID 1645852; also: potency is read from the fitted curve at half-maximal effect; nearly all actives have a fitted effect of over 65% in size
* marks the source's active call; other numbers are inactive results; i = inactive; ? = inconclusive; · = not tested or not shown; [ ] = another dose, or the depositor's remark. Unless noted, calls follow the shape of the dose curve; as a rule, active = well fitted curve in the direction sought with a large enough effect; inconclusive = small, poorly fitted or top-dose-only effect, or another doubt; inactive = no such curve, though single readings can be large; an effect the other way counts as inactive or inconclusive. Unless noted, % is scaled to controls: 0 for no effect and ±100 for the full control effect.

SMILES	SNCA expr inh	GPT2 inhibitor	HEK293 viab	IP6K1 inhibitor	IP6K1 conf
COc1ccc(NC(=O)Cn2nnc(C(=O)Nc3ccc(C)c(F)c3)c2N)cc1Cl	22%	·	-8%	21	·
Oc1ccc(Nc2nc(-c3ccc(Cl)cc3)nc3ccccc23)cc1	-14%	·	?	-16	·
CCOC(=O)N1CCC(Nc2ncncn2)CC1	-1%	?	-4%	-11	·
CN(C(=O)[C@@H]1CCCN1c1ccnc2ccnn12)c1ccccc1	·	·	·	-12	·
O=C1COc2ccc(-c3ccoc3)nc2CN1Cc1ccc(C(F)(F)F)cc1	-20%[87.6 µM]	i	-10%[87.6 µM]	-29*	?
O=C(C1CC=CC1)N1CCC[C@H](n2c(=O)n(Cc3cccc(F)c3)c3cccnc32)C1	-25%	i	-10%	2	·
Fc1cccc(CN2CCNc3cc(Nc4ccccc4)ncc3C2)c1	32%[87.6 µM]	i	?	-5	·
Oc1cccc(-c2c3nc(c(-c4cccc(O)c4)c4ccc([nH]4)c(-c4cccc(O)c4)c4nc(c(-c5cccc(O)c5)c5ccc2[nH]5)CC4)C=C3)c1	74%[25.6 µM]	5%	-28%[23.9 µM]	-53*	?
COc1ccc(CC(=O)N2CCCC(C(=O)N3CCC(c4nc5ncccc5[nH]4)CC3)C2)cc1 (stereo unspecified)	6%	i	7%	-3	·
COc1ccc(-c2cn3cc(C(=O)NCCN4CCOCC4)nc3s2)cc1	102%	-3%	-5%	3	·
CCOc1ccc(CNC(=O)CCS(=O)(=O)c2cc3c4c(c2)CCN4C(=O)CC3)cc1OC	-20%	·	8%	-28*	13%
CCOC(=O)CN1C(=O)CCN(C(=O)c2ccccc2OCC)CC(OC)c2ccccc21 (stereo unspecified)	-20%[25.6 µM]	i	1%[23.9 µM]	-16	·
O=Cc1cccc(-c2ccc(C(=O)O)cn2)c1	-13%[87.6 µM]	i	-6%[87.6 µM]	-16	·
CC(C)C[C@H](C(=O)O)c1cc(-c2ccc(C(F)(F)F)cc2)cc(-c2ccc(C(F)(F)F)cc2)c1	·	1%	-34%	-30*	?
O=C(Nc1ccc(N2CCC(N3CCCCC3)CC2)c(C(=O)O)c1)c1ccc(Br)cc1	42%	·	9%	-29*	?
COc1cc2nc(-c3cc(F)ccc3O)nc(N[C@@H]3CNC[C@H]3C(C)(C)O)c2cc1OC	·	i	?	-62*	3.3µM*
Cc1ccc(C)c(N2CCN(S(=O)(=O)c3csc(C(N)=O)c3)CC2)c1	-24%	·	-5%	-30*	?
Cc1cc2c(C(C)C)c(O)c(O)c(C=O)c2c(O)c1-c1c(C)cc2c(C(C)C)c(O)c(O)c(C=O)c2c1O	?	?	?	-59*	?
Cc1ccc(OCC(=O)Nc2ccccc2OCc2cc(=O)n3ccccc3n2)cc1C	29%	·	10%	-27*	-4%
CCOc1ccccc1N1CC(c2nc3ccccc3n2CCCOc2ccc(OC)cc2)CC1=O (stereo unspecified)	0%	·	3%	-27*	6%
CN1C[C@H](NCc2ccc(C(F)(F)F)cc2)CCC[C@@H](C(=O)NC2CC2)CC1=O	7%[87.6 µM]	i	3%[87.6 µM]	-6	·
O=C(NCCNC(=O)c1ccc(-c2cncnc2)cc1)c1ccccc1	·	·	·	7	·
Cc1ccc(Sc2c(C)nn(C(=O)COc3ccccc3)c2C)cc1	?	·	-7%	-36*	?
Cn1ncc2c(C(=O)NC3CC3)cc(-c3cccc(F)c3)nc21	·	·	·	11	·
Cc1ccc(-c2cccc(CN3CCCC3C(=O)N3CCCC(C)C3)c2)cc1Cl (stereo unspecified)	·	·	·	-6	·
SMILES	SNCA expr inh	GPT2 inhibitor	HEK293 viab	IP6K1 inhibitor	IP6K1 conf
CCn1cc(CN2CCN(Cc3ccccc3)CC2)ccc1=O	-3%	?	-5%	4	·
O=C(NCCc1ccc(Cl)cc1)C1CCN(C(=O)c2ccc(-c3cccs3)cc2)CC1	·	·	·	-12	·
Cn1ncc2c(C(=O)NCC3CC3)cc(-c3cccc(F)c3)nc21	·	·	·	12	·
CCOc1ccc(NC(=O)CN(c2ccc(Cl)cc2C)S(=O)(=O)c2ccccc2)cc1	?	·	-8%	-25*	-10%
CCOC(=O)c1ccc(NC2SC(=O)N(Cc3cccc(C(=O)O)c3)C2=O)cc1 (stereo unspecified)	111%	·	-15%	-46*	?
C[C@@H]1COC(Nc2ccc3ncnc(Nc4ccc(OCc5nccs5)c(Cl)c4)c3c2)=N1	-17%	2%	?	-34*	?
CCN(CC)c1ccc2c(O)c(C=Nc3ccc(CC(=O)O)c(-c4c5c(nc6ccccc46)CCC(C(=O)NN)C5)c3)c(=O)oc2c1 (stereo unspecified)	·	i	?	-8	·
Cc1nc2c(c(-c3ccc(Cl)cc3)n1)CCN(C(=O)c1cccc(Cl)c1)CC2	?	5%	?	4	·
Nc1ccc(N=Nc2ccccc2)c(N)n1	143%[25.6 µM]	3%	13%[23.9 µM]	-37*	?
Cc1oncc1C(=O)Nc1ccc(C(F)(F)F)cc1	-22%	-6%	0%	30	2%
COCCN(Cc1cccs1)S(=O)(=O)c1cc(-c2cc(C)no2)ccc1C	-25%	·	-4%	-33*	?
CC(=O)c1ccc(OC(=O)c2c(-c3ccccc3Cl)noc2C)cc1	52%	·	9%	-42*	-18%
COc1ccc(CC2CCOC3(CCN(C(=O)c4ccc(C)s4)CC3)C2)cc1 (stereo unspecified)	1%	i	2%	6	·
O=C(Cc1c[nH]c2ncc(-c3ccc(F)c(Cl)c3)cc12)NCc1cccnc1	-19%[87.6 µM]	1%[88.5 µM]	-18%[87.6 µM]	-26*	?
COc1ccc(C2=C(C)C(=O)N(Cc3ccc(C(=O)Nc4ccc(F)cc4C)cc3)S2(=O)=O)cc1	?	·	-2%	-30*	-1%
OC1CC(c2cc(NCCCn3ccc4ccccc43)ncn2)C1 (stereo unspecified)	10%	-20%[11.5 µM]	-5%	-34*	-3%
Cc1ccc(C(=O)Nc2ccc(CN3CCN(C)CC3)c(C(F)(F)F)c2)cc1C#Cc1cnc2[nH]ncc2c1	·	1%	?	-61*	7.3µM*
O=C(c1ccccc1)N1CCCC(C(=O)N2CCC(N3CCOC3=O)CC2)C1 (stereo unspecified)	5%	i	-4%	11	·
O=C1C(c2c(O)[nH]c3ccccc23)=Nc2ccccc21	-23%	-9%[27.3 µM]	-11%[23.9 µM]	-16	·
O=C(O)c1cc(-c2cncnc2)cc(S(=O)(=O)N2CCCCCC2)c1	5%	2%	-9%	0	·
Cc1cc(=O)n(CC(=O)NCCCc2ccccc2)c(N2CCc3ccccc3C2)n1	?	?	-3%	2	·
O=C(NOCC1CC1)c1ccc(F)c(F)c1Nc1ccc(I)cc1Cl	-33%	0%	-21%	11	-14%
CCc1nc2nc(C)c(NS(=O)(=O)c3ccc(F)c(C)c3)c(=O)n2[nH]1	27%	·	7%	-28*	9%
C[C@@H]1CCN(C(=O)CC#N)C[C@@H]1N(C)c1ncnc2[nH]ccc12	·	·	·	·	4%

Bioassay records (PubChem BioAssay)
